# From PubChem BioAssay (NCATS)
# Results filed as inconclusive are left out. The source made the active and inactive calls. The call rests on the fitted dose curve; in most records, active means well fitted cell-killing curve with a large enough effect; inconclusive means small, poorly fitted or top-dose-only effect, or effect the other way; inactive means no such curve, though single readings can be large or run the other way.
# Experiment: Viability qHTS for spleen associated tyrosine kinase inhibitor (SYKi) naive MV4-11 cells (AID 1963823); further: nearly all actives have a fitted effect of over 40% in size
# Conditions: MV4-11 AML viability, CellTiter-Glo luminescence, 72 h; series mostly up to 45 µM
# Outline: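 Compounds were dispensed acoustically onto plates, MV4-11 cells (SYKi-naive) added at 500 per well, and plates incubated 72 hr at 37 C. CellTiter-Glo was added and luminescence measured after 10 min.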
# Potency means the concentration at half of the fitted maximal effect.
row,SMILES,Potency
1,Oc1c(Br)cc(Br)cc1Br,inactive
2,CNC(=O)Oc1cccc2ccccc12,inactive
3,CC(C)(O)C(Cl)(Cl)Cl,inactive
4,CCN(CC)C(=O)[C@@H]1C=C2c3cccc4[nH]cc(c34)C[C@H]2N(C)C1,28.4 µM (active)
5,CCN(CC)C(=O)N[C@@H]1C=C2c3cccc4[nH]cc(c34)C[C@@H]2N(C)C1,inactive
6,COc1cc(C[C@@H](C)N)c(OC)cc1C,inactive
7,NCCc1ccc(O)cc1,inactive

# Experiment: Viability qHTS for spleen associated tyrosine kinase inhibitor (SYKi) drug resistant MV4-11 cells (AID 1963824); further: nearly all actives have a fitted effect of over 35% in size
# Conditions: SYKi-resistant MV4-11 viability, CellTiter-Glo, 72 h; series mostly up to 45 µM
# Outline: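 SYK inhibitor-resistant MV4-11 AML cells, 500 per well, added to predispensed compounds and incubated 72 hr at 37 C, 5% CO2. Viability measured by CellTiter-Glo luminescence after 10 min at room temperature.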
row,SMILES,Potency
1,C=CC(C)(C)c1[nH]c2cccc3c2c1C[C@@H]1[C@@H]3[C@@H](OC(C)=O)[C@H](C)CN1C,1.01 µM (active)
2,Oc1ccc2c(c1)C13CCCC[C@H]1[C@@H](C2)N(CC1CCC1)CC3,10.3 µM (active)
3,CCC(C)C1NC(=O)C(C(C)=O)=C1O (centres undefined),29.8 µM (active)
4,CN(C(=O)C(c1ccccc1)c1ccccc1)[C@H](CN1CC[C@H](O)C1)c1ccccc1,20.6 µM (active)
5,CCCCCn1cc(C(=O)Cc2ccccc2OC)c2ccccc21,20.6 µM (active)
6,Nc1ccc(Sc2ccc(N)cc2)cc1,43.3 µM (active)
7,C[C@]12CC[C@H](OC3OC(CO)C(O)C(O)C3OC3OC(CO)C(O)C(O)C3O)C[C@@H]1CC[C@@H]1C2CC[C@]2(C)[C@@H](C3=CC(=O)OC3)CC[C@]12O (some centres undefined),5.44 µM (active)
8,COC(=O)CC1CC2(C(=O)c3c(O)cccc3C2(O)C(=O)OC)C(C)O1 (centres undefined),16.1 µM (active)
9,CC(C)[C@H]1OC(=O)[C@H](Cc2ccccc2)N(C)C(=O)[C@@H](C(C)C)OC(=O)[C@H](Cc2ccccc2)N(C)C(=O)[C@@H](C(C)C)OC(=O)[C@H](Cc2ccccc2)N(C)C1=O,5.44 µM (active)
10,CC(=O)O[C@H]1CC[C@H]2[C@@H]3CC[C@H]4CC(=O)C=C(C)[C@]4(C)[C@H]3CC[C@]12C,11.6 µM (active)
11,CCCCN1[C@@H]2CC[C@H]1CC(OC(c1ccc(F)cc1)c1ccc(F)cc1)C2 (some centres undefined),8.2 µM (active)
12,C[C@]12CC[C@H](O)C[C@H]1CC[C@@H]1[C@@H]2[C@H](O)C(=O)[C@]2(C)[C@@H](c3ccc(=O)oc3)CC[C@]12O,0.0092 µM (active)
13,Cc1ccc(-n2nccn2)c(C(=O)N2CCN(c3nc4cc(Cl)ccc4o3)CCC2C)c1 (centres undefined),9.2 µM (active)
14,OC1(c2ccc(Cl)cc2)c2ccccc2C2=NCCN21 (centres undefined),16.4 µM (active)
15,C/C=C(\C)C(=O)O[C@@H]1[C@@H](C)[C@]2(O)C3C=C(C)C(=O)[C@@]3(O)CC(CO)=C[C@H]2C2C(C)(C)[C@@]21OC(=O)C(C)CC (some centres undefined),0.0045 µM (active)
16,C=C(C)C(=O)O[C@H]1[C@@H]2[C@H](C)C(=O)O[C@@H]2C[C@@H](C)[C@@H]2C=CC(=O)[C@]21C,1.14 µM (active)

row,SMILES,Potency
1,COC1CC(OC2CCC3(C)C(CCC4C3CCC3(C)C(C5=CC(=O)OC5)C(OC(C)=O)CC43O)C2)OC(C)C1OC1OC(CO)C(O)C(O)C1O (centres undefined),0.485 µM (active)
2,O=C1NC(=O)c2c1c1c3ccccc3[nH]c1c1[nH]c3ccccc3c21,0.0517 µM (active)
3,CC[C@@]1(O)C(=O)OCc2c1cc1n(c2=O)Cc2cc3c(OC)cccc3nc2-1,0.0114 µM (active)
4,CC(=O)O[C@H]1CC[C@@]2(CI)C(=CC[C@@H]3[C@@H]2CC[C@]2(C)C(=O)CC[C@@H]32)C1,20.6 µM (active)
5,C#CC1(O)CCC2C3CCC4=CC(=O)CCC4=C3C=CC21C (centres undefined),18.4 µM (active)
6,COC1(C[S@@](=O)c2ccccc2)CCN(CCc2c[nH]c3ccc(F)cc23)CC1,20.6 µM (active)
7,Clc1ccc(N2C[C@H]3CC[C@@H](C2)N3)nn1,inactive
8,CC(=O)OC[C@]12C[C@H](O)C(C)=C[C@H]1O[C@@H]1[C@H](O)[C@@H](O)[C@@]2(C)[C@]12CO2,0.805 µM (active)
9,CC1=CC2/C=C(\C)CCC(O)C3OC(C)(C)OC3CC(=O)OC23C(=O)NC(CC(C)C)C3C1C (centres undefined),12.6 µM (active)
10,COC(=O)C12C(=O)C(C)(O)C(=O)C1(C)C(C)=CC1C34CCC(OC3=O)C(C)(CO)C4CCC12C (centres undefined),inactive
11,ClC1=C(Cl)[C@]2(Cl)[C@@H]3[C@@H]4C[C@@H]([C@H]5O[C@@H]45)[C@@H]3[C@@]1(Cl)C2(Cl)Cl,30.6 µM (active)
12,COc1cccc(C(=O)CCN[C@@H](C)[C@H](O)c2ccccc2)c1,inactive
13,C[C@]12CC[C@@H](O[C@@H]3O[C@H](CO)[C@@H](O)[C@H](O)[C@H]3O)C[C@@]1(O)CCC1C2CC[C@]2(C)[C@@H](C3=CC(=O)OC3)CC[C@]12O (some centres undefined),0.0632 µM (active)
14,O=C(C[C@@H]1NCCC[C@H]1O)Cn1cnc2ccccc2c1=O,0.231 µM (active)
15,CCOC(=O)Nc1ccc(NCc2c(C)cc(C)cc2C)cc1N,9.2 µM (active)
16,Cc1c(Cl)cccc1S(=O)(=O)Nc1nc(CC(=O)N2CCN(C)CC2)cs1,inactive
